The values that follow come from ChEMBL document CHEMBL2218924, “A broad activity screen in support of a chemogenomic map for kinase signalling research and drug discovery” (Biochem J, 2013).

Structures are written as SMILES.

Assay [1] addresses T1, cGMP-dependent protein kinase 1 (Homo sapiens) (UniProt Q13976).
T1 sequence (whole entry): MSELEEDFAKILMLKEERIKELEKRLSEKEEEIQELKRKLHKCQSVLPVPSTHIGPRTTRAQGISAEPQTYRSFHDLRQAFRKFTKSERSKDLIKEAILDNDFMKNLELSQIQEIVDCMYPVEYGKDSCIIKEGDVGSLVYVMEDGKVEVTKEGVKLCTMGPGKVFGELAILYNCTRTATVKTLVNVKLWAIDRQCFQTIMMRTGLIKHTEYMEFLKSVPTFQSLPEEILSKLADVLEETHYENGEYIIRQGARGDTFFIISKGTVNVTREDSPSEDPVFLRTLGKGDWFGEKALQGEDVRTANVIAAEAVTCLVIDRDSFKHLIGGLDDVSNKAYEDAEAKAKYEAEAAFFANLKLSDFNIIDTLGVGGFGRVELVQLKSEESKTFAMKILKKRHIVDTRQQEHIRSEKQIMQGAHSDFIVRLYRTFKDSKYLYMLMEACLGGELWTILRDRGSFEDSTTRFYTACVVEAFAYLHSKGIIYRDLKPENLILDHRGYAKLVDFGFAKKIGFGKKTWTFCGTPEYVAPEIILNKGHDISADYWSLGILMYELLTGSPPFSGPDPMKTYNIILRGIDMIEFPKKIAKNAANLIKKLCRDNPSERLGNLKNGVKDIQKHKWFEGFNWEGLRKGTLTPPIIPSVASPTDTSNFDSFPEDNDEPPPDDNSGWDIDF
Particulars: at 1 µM.

Assay [2] has as its target T1, cGMP-dependent protein kinase 1 (Homo sapiens). Particulars: at 10 µM.
The target is the same in assay [3]. Particulars: at 1 µM. The source holds these as a separate data set.
Assay [4] has the same target. Particulars: at 10 µM. This is another data set of the same source.
The target in assay [5] is T2, MAP kinase-activated protein kinase 5 (Homo sapiens) (UniProt Q8IW41).
T2 sequence (whole entry): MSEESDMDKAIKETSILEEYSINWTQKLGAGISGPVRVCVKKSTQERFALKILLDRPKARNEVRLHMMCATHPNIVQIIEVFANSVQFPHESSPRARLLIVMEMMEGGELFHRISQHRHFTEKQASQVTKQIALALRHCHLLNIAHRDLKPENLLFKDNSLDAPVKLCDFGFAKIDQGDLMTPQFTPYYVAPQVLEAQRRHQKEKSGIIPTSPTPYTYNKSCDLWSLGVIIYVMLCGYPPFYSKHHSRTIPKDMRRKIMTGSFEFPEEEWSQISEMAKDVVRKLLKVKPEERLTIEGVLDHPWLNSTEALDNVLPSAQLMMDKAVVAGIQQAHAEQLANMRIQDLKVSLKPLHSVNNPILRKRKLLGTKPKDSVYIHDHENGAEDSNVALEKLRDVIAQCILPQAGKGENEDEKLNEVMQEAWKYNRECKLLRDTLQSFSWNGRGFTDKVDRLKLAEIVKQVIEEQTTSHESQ
To be noted: at 1 µM.

For assay [6], the target named is T2, MAP kinase-activated protein kinase 5 (Homo sapiens). To be noted: at 10 µM.
Assay [7] addresses Serine/threonine-protein kinase N2 (Homo sapiens) (UniProt Q16513). To be noted: at 1 µM.
Assay [8] has the same target. Particulars: at 10 µM.
The target of assay [9] is Tyrosine-protein kinase FRK (Homo sapiens) (UniProt P42685). Particulars: at 1 µM.
For assay [10] the target is unchanged. Particulars: at 10 µM.
Assay [11] addresses T3, Phosphorylase b kinase gamma catalytic chain, liver/testis isoform (Homo sapiens) (UniProt P15735).
T3 sequence (whole entry): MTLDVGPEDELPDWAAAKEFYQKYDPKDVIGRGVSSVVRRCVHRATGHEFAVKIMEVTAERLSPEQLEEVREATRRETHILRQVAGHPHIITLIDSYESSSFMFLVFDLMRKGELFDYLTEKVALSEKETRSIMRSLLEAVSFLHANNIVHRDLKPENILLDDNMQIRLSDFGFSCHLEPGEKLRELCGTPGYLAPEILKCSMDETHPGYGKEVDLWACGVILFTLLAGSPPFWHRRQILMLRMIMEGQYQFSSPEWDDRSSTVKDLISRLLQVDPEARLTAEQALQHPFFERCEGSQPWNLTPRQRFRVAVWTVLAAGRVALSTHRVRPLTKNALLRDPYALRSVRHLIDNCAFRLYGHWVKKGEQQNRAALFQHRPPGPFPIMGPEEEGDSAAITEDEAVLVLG
To be noted: at 1 µM.

Assay [12] deals with T3, Phosphorylase b kinase gamma catalytic chain, liver/testis isoform (Homo sapiens). Particulars: at 10 µM.
The target in assay [13] is Serine/threonine-protein kinase pim-1 (Homo sapiens) (UniProt P11309). Particulars: at 1 µM.
For assay [14] the target is unchanged. To be noted: at 10 µM.
The target in assay [15] is Serine/threonine-protein kinase pim-2 (Homo sapiens) (UniProt Q9P1W9). To be noted: at 1 µM.
Assay [16] has the same target. To be noted: at 10 µM.
In assay [17] the target is Serine/threonine-protein kinase pim-3 (Homo sapiens) (UniProt Q86V86). Particulars: at 1 µM.
The target is the same in assay [18]. Particulars: at 10 µM.
Assay [19] deals with Serine/threonine-protein kinase PLK1 (Homo sapiens) (UniProt P53350). Particulars: at 1 µM.
Assay [20] has the same target. Particulars: at 10 µM.

Serine/threonine-protein kinase pim-1 (Homo sapiens), sequence (P11309 whole entry, looked up): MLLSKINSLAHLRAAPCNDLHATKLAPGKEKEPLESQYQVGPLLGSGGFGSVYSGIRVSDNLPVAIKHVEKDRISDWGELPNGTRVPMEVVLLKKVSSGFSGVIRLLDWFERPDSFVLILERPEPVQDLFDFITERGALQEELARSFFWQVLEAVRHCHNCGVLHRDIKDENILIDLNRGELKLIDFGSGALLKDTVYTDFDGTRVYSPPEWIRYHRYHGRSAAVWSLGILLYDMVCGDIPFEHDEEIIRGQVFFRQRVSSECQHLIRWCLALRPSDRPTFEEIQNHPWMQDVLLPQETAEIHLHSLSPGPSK
Serine/threonine-protein kinase PLK1 (Homo sapiens), sequence (P53350 whole entry): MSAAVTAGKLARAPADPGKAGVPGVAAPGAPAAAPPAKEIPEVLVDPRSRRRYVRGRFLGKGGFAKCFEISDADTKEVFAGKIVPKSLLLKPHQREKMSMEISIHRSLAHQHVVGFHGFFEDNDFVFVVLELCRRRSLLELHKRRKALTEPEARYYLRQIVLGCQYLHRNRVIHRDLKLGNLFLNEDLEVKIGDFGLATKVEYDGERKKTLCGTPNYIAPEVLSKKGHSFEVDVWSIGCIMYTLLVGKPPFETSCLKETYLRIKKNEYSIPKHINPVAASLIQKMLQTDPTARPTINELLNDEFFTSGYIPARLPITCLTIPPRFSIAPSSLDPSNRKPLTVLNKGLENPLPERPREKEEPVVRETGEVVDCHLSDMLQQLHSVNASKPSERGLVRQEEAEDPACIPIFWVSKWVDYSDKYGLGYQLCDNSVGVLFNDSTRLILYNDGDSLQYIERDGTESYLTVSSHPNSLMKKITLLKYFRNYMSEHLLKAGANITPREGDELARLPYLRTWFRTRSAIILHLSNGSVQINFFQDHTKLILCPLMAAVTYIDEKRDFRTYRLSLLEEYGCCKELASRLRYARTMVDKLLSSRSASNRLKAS
Serine/threonine-protein kinase pim-2 (Homo sapiens), sequence (Q9P1W9 whole entry, looked up): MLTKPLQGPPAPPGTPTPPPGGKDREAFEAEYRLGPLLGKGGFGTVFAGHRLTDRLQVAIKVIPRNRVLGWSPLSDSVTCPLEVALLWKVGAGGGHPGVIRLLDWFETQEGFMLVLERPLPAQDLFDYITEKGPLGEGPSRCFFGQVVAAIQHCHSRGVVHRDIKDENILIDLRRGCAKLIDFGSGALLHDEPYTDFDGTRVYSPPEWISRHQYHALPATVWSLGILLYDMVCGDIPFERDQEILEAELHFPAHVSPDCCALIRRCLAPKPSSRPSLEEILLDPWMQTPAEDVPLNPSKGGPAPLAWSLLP
Tyrosine-protein kinase FRK (Homo sapiens), sequence (P42685 whole entry): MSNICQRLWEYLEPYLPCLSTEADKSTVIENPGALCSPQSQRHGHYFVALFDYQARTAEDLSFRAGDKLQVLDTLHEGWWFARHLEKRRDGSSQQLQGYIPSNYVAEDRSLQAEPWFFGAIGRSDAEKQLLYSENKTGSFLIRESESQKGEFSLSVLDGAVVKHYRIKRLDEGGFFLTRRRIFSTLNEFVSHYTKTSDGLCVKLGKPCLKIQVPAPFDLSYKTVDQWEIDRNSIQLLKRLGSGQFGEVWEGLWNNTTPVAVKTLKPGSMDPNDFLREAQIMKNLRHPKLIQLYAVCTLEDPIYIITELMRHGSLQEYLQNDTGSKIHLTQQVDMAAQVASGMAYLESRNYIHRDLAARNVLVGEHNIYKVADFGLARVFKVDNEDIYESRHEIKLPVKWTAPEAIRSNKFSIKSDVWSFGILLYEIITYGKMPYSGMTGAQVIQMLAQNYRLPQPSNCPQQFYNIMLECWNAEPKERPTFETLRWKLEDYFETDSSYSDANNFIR
Serine/threonine-protein kinase N2 (Homo sapiens), sequence (Q16513 whole entry, looked up): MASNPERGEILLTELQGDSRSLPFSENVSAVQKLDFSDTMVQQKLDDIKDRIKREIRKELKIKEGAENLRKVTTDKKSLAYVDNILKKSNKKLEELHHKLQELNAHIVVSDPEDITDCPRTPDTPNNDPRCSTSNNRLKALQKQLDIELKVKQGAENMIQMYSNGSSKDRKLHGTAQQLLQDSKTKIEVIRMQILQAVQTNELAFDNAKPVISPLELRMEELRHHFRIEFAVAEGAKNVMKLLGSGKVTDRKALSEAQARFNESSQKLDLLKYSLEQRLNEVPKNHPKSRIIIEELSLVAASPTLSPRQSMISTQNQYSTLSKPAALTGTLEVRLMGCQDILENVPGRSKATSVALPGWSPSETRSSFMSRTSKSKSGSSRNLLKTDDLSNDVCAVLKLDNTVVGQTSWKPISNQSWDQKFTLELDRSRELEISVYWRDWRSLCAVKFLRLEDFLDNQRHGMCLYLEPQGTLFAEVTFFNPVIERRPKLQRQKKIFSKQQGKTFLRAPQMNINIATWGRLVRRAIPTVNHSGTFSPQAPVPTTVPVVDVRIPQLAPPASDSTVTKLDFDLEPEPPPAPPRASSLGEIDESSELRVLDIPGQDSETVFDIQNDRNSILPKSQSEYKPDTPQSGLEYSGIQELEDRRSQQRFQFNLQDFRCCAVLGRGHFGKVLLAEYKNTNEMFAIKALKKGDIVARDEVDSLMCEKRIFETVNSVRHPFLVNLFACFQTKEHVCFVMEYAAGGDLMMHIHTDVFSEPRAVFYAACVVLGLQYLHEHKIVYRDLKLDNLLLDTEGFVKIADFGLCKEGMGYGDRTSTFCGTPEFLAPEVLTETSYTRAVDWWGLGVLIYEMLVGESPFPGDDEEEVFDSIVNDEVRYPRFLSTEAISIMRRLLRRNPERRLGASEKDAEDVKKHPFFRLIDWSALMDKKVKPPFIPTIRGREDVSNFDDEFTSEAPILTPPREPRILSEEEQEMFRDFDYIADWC

On to `Oc1ccc(Nc2nc(-c3ccc(Cl)cc3)cs2)cc1`, for which the residual activity in assay [1] worked out at 100%; in assay [2] it was 99%; in assay [3], 113%; in assay [4] it was 111%; in assay [5], 115%; in [6], 69%. Besides, the residual activity in [7] was found to be 110%; in assay [8] it was 107%; in assay [9] it was 104%; in assay [10], 118%; in assay [11] it was 129%; in [12], 130%. For the same compound, the residual activity in [13] was 77%; in assay [14], 52%; in assay [15] it was 126%; in assay [16], 82%; in assay [17] it was 93%; in [18], 97%. In addition, the results for the residual activity in assay [19] and in assay [20] were 97% and 90%, respectively.
In the case of `O=Nc1c(-c2c(O)[nH]c3ccccc23)[nH]c2ccccc12`, the residual activity in assay [1] was 77%; in assay [2], 67%; in assay [3], 79%; in [4], 45%; in [5], 78%; in [6], 24%. Moreover, the residual activity in assay [7] is 91%; in assay [8] it was 48%; in assay [9], 13%; in assay [10], 6%; in assay [11], 25%; in assay [12], 12%. Moreover, the residual activity in [13] came to 76%; in assay [14], 47%; in assay [15], 68%; in [16], 38%; in [17] it was 94%; in assay [18], 90%. In addition, the results for the residual activity in [19] and in [20] were 83% and 103%, respectively.
For the compound `Cn1nc2c3c(cccc31)C(=O)c1ccccc1-2`, the residual activity was 86% in [1]; 95% in [2]; 100% in [3]; 6% in assay [4]; 76% in assay [5]; 44% in assay [6]. The residual activity in assay [7] stood at 95%; in assay [8], 77%; in assay [9], 87%; in assay [10], 64%; in assay [11] it was 102%; in assay [12], 84%. Further, the residual activity was determined as 71% in [13]; 45% in assay [14]; 91% in assay [15]; 44% in [16]; 80% in assay [17]; 66% in assay [18]. Moreover, the residual activity came to 81% in assay [19] and 77% in assay [20].
For the compound `COc1cc2ncnc(N3CCN(C(=O)Nc4ccc(Oc5ccccc5)cc4)CC3)c2cc1OC`, the residual activity was 99% in assay [1]; 110% in [2]; 68% in [3]; 72% in assay [4]; 78% in assay [5]; 79% in [6]. Further, the residual activity turned out to be 88% in assay [7]; 112% in assay [8]; 96% in [9]; 127% in [10]; 103% in [11]; 122% in [12]. The residual activity in assay [13] amounted to 111%; in assay [14] it was 122%; in assay [15], 92%; in assay [16], 149%; in assay [17] it was 91%; in assay [18] it was 93%. In addition, the residual activity came to 63% in assay [19] and 61% in [20].
Take `O=C1NC(=O)/C(=C/c2ccc3c(c2)OC(F)(F)O3)S1`: the residual activity amounted to 105% in [1]; 108% in assay [2]; 72% in [3]; 52% in [4]; 106% in assay [5]; 37% in [6]. Also, the residual activity is 117% in assay [7]; 97% in assay [8]; 101% in assay [9]; 107% in assay [10]; 85% in assay [11]; 94% in assay [12]. The residual activity in assay [13] was determined as 37%; in [14], 5%; in [15] it was 58%; in assay [16], 10%; in [17], 88%; in assay [18], 41%. For the same compound, the residual activity in assay [19] was 101%; in assay [20], 61%.
Consider `COc1ccc(S(=O)(=O)N(CCO)c2ccccc2CN(C)C/C=C/c2ccc(Cl)cc2)cc1`, for which the residual activity was 101% in [1]; 99% in assay [2]; 103% in assay [3]; 86% in [4]; 98% in assay [5]; 53% in assay [6]. The residual activity in [7] was found to be 95%; in assay [8] it was 69%; in assay [9], 100%; in [10] it was 125%; in assay [11], 116%; in assay [12] it was 83%. Besides, the residual activity in [13] stood at 96%; in [14] it was 73%; in assay [15] it was 143%; in assay [16] it was 137%; in [17], 86%; in assay [18] it was 82%. Besides, the residual activity was 76% in [19] and 72% in assay [20].
For the compound `CO[C@H]1C[C@@H]2CC[C@@H](C)[C@@](O)(O2)C(=O)C(=O)N2CCCC[C@H]2C(=O)O[C@H]([C@H](C)C[C@@H]2CC[C@@H](O)[C@H](OC)C2)CC(=O)[C@H](C)/C=C(\C)[C@@H](O)[C@@H](OC)C(=O)[C@H](C)C[C@H](C)/C=C/C=C/C=C/1C`, the residual activity in [1] came out at 101%; in assay [2], 128%; in assay [3], 86%; in assay [4] it was 85%; in [5] it was 57%; in [6], 62%. Also, the residual activity is 95% in assay [7]; 116% in assay [8]; 95% in assay [9]; 112% in assay [10]; 94% in assay [11]; 116% in assay [12]. In addition, the residual activity in assay [13] came out at 105%; in assay [14], 141%; in assay [15], 110%; in assay [16], 142%; in [17], 97%; in assay [18], 93%. The residual activity in [19] was 75%; in [20] it was 66%.
